The record followed here is PubChem BioAssay.

Each structure is given as a SMILES string. Values without a mark were called inactive. For some of these results: Entries with a potency or affinity are not part of this list. Active and inactive are the calls of the source. Unless noted, the rule behind the calls is not given here.

Assay [1] can be described thus: antimalarial activity against Dd2 strain (AID 2302;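 active = growth inhibition above 50% at the single 2 µM test dose, taken to imply half-maximal potency below 2 µM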;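 note: 0% = DMSO untreated growth and 100% = chloroquine plus artemisinin killed control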). Conditions: P. falciparum Dd2 in RBCs, LDH growth readout, 72 h; at 2 µM; active compounds read high.
Assay [2] in a line: human hepatoma cell viability loss – ATP luminescence, cytotoxicity control for P. falciparum antimalarial project, primary screen (AID 2303;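 active = inhibition above 50%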;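 note: 0% = DMSO wells and 100% = digitonin-killed cells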). To be noted: HepG2 viability, 24-48 h, at 10 µM, active compounds read high.
Assay [3] concerns the target L-lactate dehydrogenase (Plasmodium falciparum (isolate CDC / Honduras)) (UniProt Q27743). As to the kind of experiment: PfLDH activity inhibition – cell lysate, 3D7 strain, counter-screen for P. falciparum growth inhibition project (AID 2304).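 Note: 0% = vehicle and 100% = reference inhibitor.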 To be noted: P. falciparum 3D7 crude extract, LDH APAD/NBT absorbance; at 2 µM; active compounds read high. For orientation: The purpose of a counterscreen is to sort out artefacts and off-target activity.

Assay [4] can be described thus: inhibition of 3D7 malaria parasite growth – strain 3D7 (AID 2306).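 Note: 0% = DMSO wells and 100% = chloroquine plus artemisinin control wells.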 To be noted: P. falciparum 3D7 erythrocytic growth, LDH absorbance, 72 h; at 2 µM; active compounds read high.
Assay [5] has as its target Calcium-dependent protein kinase 1 (Plasmodium falciparum (isolate 3D7)) (UniProt P62344). As to the kind of experiment: PfCDPK1 kinase inhibitors, biochemical, TCAMS library (AID 1159585; cut-off not given, nearly all actives have IC50 up to about 0.98 µM;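 note: inhibitors leave more ATP so luminescence rises with inhibition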). Conditions: recombinant PfCDPK1, Kinase-Glo ATP depletion luminescence.
Assay [6] addresses Plasmodium falciparum protein kinase 6 (PK6, PF3D7_1337100) (UniProt Q8IDW1). In words: PfPK6 kinase inhibitors, biochemical, TCAMS library (AID 1159586). To be noted: recombinant PfPK6, Kinase-Glo ATP depletion luminescence.
Assay [7] addresses Protein kinase 7 (PK7), Plasmodium falciparum 3D7 (PF3D7_0213400) (UniProt Q7YTF7). In words: inhibition of Plasmodium PK7 catalytic activity – biochemical, TCAMS antimalarial set, Kinase-Glo luminescence (AID 1159587). Conditions: recombinant PfPK7, Kinase-Glo ATP depletion luminescence.
For assay [8], the target named is Calcium-dependent protein kinase 4 (Plasmodium falciparum (isolate 3D7)) (UniProt Q8IBS5). In words: PfCDPK4 kinase inhibitors, biochemical, TCAMS library (AID 1159588; cut-off not given, nearly all actives have IC50 up to about 0.91 µM). To be noted: recombinant PfCDPK4, Kinase-Glo ATP depletion luminescence. For orientation: Kinase-Glo measures the ATP left after a reaction by luminescence.
Sequence of Calcium-dependent protein kinase 4 (Plasmodium falciparum (isolate 3D7)) (Q8IBS5 whole entry, looked up): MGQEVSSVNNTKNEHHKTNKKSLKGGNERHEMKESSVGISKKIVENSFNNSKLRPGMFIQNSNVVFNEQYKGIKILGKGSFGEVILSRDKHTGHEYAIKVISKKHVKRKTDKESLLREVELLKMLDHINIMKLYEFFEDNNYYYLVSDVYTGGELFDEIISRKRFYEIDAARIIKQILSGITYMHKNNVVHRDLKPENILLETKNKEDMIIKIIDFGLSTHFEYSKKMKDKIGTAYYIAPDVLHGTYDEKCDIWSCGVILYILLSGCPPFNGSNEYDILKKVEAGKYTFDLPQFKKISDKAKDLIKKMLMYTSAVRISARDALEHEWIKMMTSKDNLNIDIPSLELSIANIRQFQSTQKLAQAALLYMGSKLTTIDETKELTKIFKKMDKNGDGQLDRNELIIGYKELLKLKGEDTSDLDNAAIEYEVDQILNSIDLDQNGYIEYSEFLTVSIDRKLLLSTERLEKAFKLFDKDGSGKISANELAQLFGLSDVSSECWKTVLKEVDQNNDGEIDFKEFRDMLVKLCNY

Sequence of Calcium-dependent protein kinase 1 (Plasmodium falciparum (isolate 3D7)) (P62344 whole entry, looked up): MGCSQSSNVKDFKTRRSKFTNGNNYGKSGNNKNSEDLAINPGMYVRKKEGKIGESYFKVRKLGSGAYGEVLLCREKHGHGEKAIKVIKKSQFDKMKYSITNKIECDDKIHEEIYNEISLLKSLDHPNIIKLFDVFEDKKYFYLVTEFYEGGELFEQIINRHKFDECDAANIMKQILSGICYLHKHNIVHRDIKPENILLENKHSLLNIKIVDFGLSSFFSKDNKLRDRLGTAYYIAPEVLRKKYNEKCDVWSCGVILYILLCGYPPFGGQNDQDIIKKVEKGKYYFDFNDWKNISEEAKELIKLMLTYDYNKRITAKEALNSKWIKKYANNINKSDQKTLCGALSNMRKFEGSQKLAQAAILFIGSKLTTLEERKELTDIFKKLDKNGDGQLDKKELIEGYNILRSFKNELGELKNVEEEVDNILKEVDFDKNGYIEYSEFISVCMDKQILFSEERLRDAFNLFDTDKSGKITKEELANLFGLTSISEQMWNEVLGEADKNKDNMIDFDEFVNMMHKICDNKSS
Sequence of L-lactate dehydrogenase (Plasmodium falciparum (isolate CDC / Honduras)) (Q27743 whole entry, looked up): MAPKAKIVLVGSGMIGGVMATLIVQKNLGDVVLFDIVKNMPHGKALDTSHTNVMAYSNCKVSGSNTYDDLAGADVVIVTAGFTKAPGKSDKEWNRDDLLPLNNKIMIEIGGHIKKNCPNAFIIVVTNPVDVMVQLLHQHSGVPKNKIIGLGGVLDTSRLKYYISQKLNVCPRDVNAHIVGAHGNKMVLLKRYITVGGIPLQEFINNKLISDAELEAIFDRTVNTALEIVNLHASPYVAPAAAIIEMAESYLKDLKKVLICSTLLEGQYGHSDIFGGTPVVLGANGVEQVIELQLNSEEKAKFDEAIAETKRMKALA
Sequence of Protein kinase 7 (PK7), Plasmodium falciparum 3D7 (PF3D7_0213400) (Q7YTF7 1-343): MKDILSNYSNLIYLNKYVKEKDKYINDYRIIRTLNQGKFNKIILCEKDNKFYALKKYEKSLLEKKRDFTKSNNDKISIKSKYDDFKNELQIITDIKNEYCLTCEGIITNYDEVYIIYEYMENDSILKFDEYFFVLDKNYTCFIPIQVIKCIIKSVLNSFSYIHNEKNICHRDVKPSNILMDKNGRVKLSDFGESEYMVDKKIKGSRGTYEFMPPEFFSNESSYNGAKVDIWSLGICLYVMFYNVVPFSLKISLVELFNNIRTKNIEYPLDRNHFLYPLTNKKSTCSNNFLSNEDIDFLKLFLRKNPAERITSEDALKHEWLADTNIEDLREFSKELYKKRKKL
Sequence of Plasmodium falciparum protein kinase 6 (PK6, PF3D7_1337100) (Q8IDW1 1-305): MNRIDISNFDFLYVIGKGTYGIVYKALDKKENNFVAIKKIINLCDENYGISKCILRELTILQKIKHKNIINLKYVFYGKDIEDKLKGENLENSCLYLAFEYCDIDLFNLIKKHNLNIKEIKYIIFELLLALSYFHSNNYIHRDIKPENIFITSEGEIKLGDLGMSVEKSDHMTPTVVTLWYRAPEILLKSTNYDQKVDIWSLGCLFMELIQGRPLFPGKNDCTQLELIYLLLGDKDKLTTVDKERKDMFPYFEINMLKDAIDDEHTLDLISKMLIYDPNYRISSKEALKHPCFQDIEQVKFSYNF

As usually defined, the inhibition is the drop in the measured response relative to a control, in per cent. Turning to `COC(=O)c1ccc(CC(C)NCC(O)c2cccc(I)c2)cc1` (stereo unspecified), the growth inhibition is 54% (active) in assay [1] and 87% (active) in assay [4]. The inhibition in assay [2] is 15%; in assay [3], -2%. Besides, the outcome in assay [5], in assay [6], in assay [7] and in assay [8] was inactive.
On to `O=C(c1cccs1)N(Cc1cccc(-c2ccc(CNC3CCCC3)cc2)c1)C1CCN(Cc2ccccc2)CC1`, for which the growth inhibition is 74% (active) in assay [1] and 90% (active) in assay [4]. The inhibition is 20% in assay [2] and 0% in assay [3]. The result in assay [5], in assay [6], in assay [7] and in assay [8] was inactive.
`CC[C@H]1CN2CC[C@@H]1C[C@H]2[C@H](O)c1cc(N2CCC(CO)CC2)nc2ccc(OC)cc12`: the growth inhibition in assay [1] and in assay [4] was 99% (active) throughout. Moreover, the inhibition in assay [2] was 4%; in assay [3] it was -1%. Besides, the result in assay [5], in assay [6], in assay [7] and in assay [8] was inactive.
Take `COc1ccc(C(=O)[C@H]2C[C@@H]2CN2CC=C(c3c(C)[nH]c4ccccc34)CC2)cc1`: the results for the growth inhibition in assay [1] and in assay [4] were 94% (active) and 96% (active), respectively. Besides, the inhibition in assay [2] is 16%; in assay [3] it was -6%. Further, the outcome in assay [5], in assay [6], in assay [7] and in assay [8] was inactive.
Turning to `Oc1cc2c(cc1CN1CCN(Cc3ccccc3)CC1)CCC2`, the growth inhibition in assay [1] was 92% (active); in assay [4], 98% (active). Also, the inhibition in assay [2] is 1%; in assay [3], 0%. Further, the outcome in assay [5], in assay [6], in assay [7] and in assay [8] was inactive.
On to `COc1cc(C=CC(=O)NC2CCC(CN3CCC(c4c[nH]c5ccccc45)CC3)CC2)cc(OC)c1` (stereo unspecified), for which the growth inhibition in assay [1] was 90% (active); in assay [4] it was 101% (active). Also, the inhibition in assay [2] is 38%; in assay [3], -9%. Moreover, the outcome in assay [5], in assay [6], in assay [7] and in assay [8] was inactive.
Turning to `O=C(/C=C/c1ccc(O)cc1)NC1CCC(CN2CCC(c3c[nH]c4ccccc34)CC2)CC1` (stereo unspecified), the growth inhibition in assay [1] is 51% (active); in assay [4], 99% (active). Also, the values for the inhibition in assay [2] and in assay [3] were 21% and -7%, respectively. For the same compound, the outcome in assay [5], in assay [6], in assay [7] and in assay [8] was inactive.
Consider `Cc1ccc(CC(C)NCC(O)c2cccc(Cl)c2)cc1` (stereo unspecified), for which the growth inhibition in assay [1] is 64% (active); in assay [4], 93% (active). The figures for the inhibition in assay [2] and in assay [3] were -4% and -1%, respectively. The result in assay [5], in assay [6], in assay [7] and in assay [8] was inactive.
As for `CCc1ccc(CC(C)NCC(O)c2ccccc2)cc1` (stereo unspecified), the growth inhibition was 77% (active) in assay [1] and 89% (active) in assay [4]. For the same compound, the inhibition was -7% in assay [2] and -3% in assay [3]. Further, the result in assay [5], in assay [6], in assay [7] and in assay [8] was inactive.
As for `O=C(c1ccccc1)[C@H]1C[C@@H]1CN1CC=C(c2c[nH]c3ccccc23)CC1`, the values for the growth inhibition in assay [1] and in assay [4] were 73% (active) and 95% (active), respectively. Further, the inhibition in assay [2] is 4%; in assay [3], -6%. In addition, the outcome in assay [5], in assay [6], in assay [7] and in assay [8] was inactive.
Take `O=C(Nc1ccc(CN2CCC(c3c[nH]c4ccc(O)cc34)CC2)cc1)c1ccc(-c2ccccc2)cc1`: the growth inhibition in assay [1] and in assay [4] was 100% (active) each time. For the same compound, the inhibition in assay [2] is 33%; in assay [3], 1%. Also, the outcome in assay [5], in assay [6], in assay [7] and in assay [8] was inactive.
As to `COCCNCc1cccc(-c2ccc(CN(C(=O)NC3CCCCC3)C3CCN(Cc4ccccc4)CC3)cc2)c1`, the growth inhibition in assay [1] is 31%; in assay [4] it was 101% (active). The inhibition in assay [2] was 32%; in assay [3], 6%. Besides, the outcome in assay [5], in assay [6], in assay [7] and in assay [8] was inactive.
Regarding `CC(Cc1ccc(OCCCCOc2ccccc2)cc1)NCCCc1nc2ccccc2[nH]1` (stereo unspecified), the results for the growth inhibition in assay [1] and in assay [4] were 67% (active) and 97% (active), respectively. Also, the inhibition in assay [2] was 99% (active); in assay [3], 3%. Besides, the outcome in assay [5], in assay [6], in assay [7] and in assay [8] was inactive.
For `Oc1ccccc1CN1CCC(CCOC(c2ccccc2)c2ccc(Cl)cc2)CC1` (stereo unspecified), the values for the growth inhibition in assay [1] and in assay [4] were 99% (active) and 97% (active), respectively. Further, the values for the inhibition in assay [2] and in assay [3] were 19% and -8%, respectively. Also, the outcome in assay [5], in assay [6], in assay [7] and in assay [8] was inactive.
On to `O=C(CC1CCCC1)N(CC1CCN(Cc2ccc(C(F)(F)F)cc2)CC1)c1ccc(N2CCOCC2)c(F)c1`, for which the growth inhibition in assay [1] was 97% (active); in assay [4], 92% (active). The inhibition was 10% in assay [2] and -1% in assay [3]. Further, the outcome in assay [5], in assay [6], in assay [7] and in assay [8] was inactive.
As to `CCCCCSc1cc(O)c(C(CNC)C(C)C)cc1OC` (stereo unspecified), the growth inhibition was 99% (active) in assay [1] and 100% (active) in assay [4]. For the same compound, the inhibition in assay [2] was 5%; in assay [3], -4%. Besides, the result in assay [5], in assay [6], in assay [7] and in assay [8] was inactive.
For the compound `O=C(NC1CCC(CN2CCC(c3c[nH]c4ccccc34)CC2)CC1)c1csc(-c2cccc(Cl)c2Cl)n1` (stereo unspecified), the growth inhibition was 41% in assay [1] and 99% (active) in assay [4]. Also, the inhibition was 34% in assay [2] and -3% in assay [3]. For the same compound, the result in assay [5], in assay [6], in assay [7] and in assay [8] was inactive.
